Sampled rows, rich in hits. Any-hit rate of the full collection: about 2.6%.
Cardio protect = modulators protecting cardiomyocytes from myocardial damage. H9c2 cardiomyocytes, H2O2 injury protection, ATPLite, 2 h. protection from H2O2 cell death, % at 20 µM. 0.63% of 360,000 active. AID 588492;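 active means compounds giving at least 50% protection of heart cells from peroxide-induced death in the single-dose screen, raw or plate-pattern-corrected value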;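 further: 0% = DMSO wells with peroxide and 100% = DMSO wells without peroxide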
Jurkat NFkB inh = lowers PMA/ionomycin-induced NF-kB signal in Jurkat cells; 0.53% of 330,000 active; PMA/ionomycin-induced NF-kB luciferase reporter, luminescence; inhibition, % at 4 µM; in the data active means inhibition above about 50%
COUP-TFII inh = NR2F2 (human) inhibition, primary screen. inhibition, % at 8.6 µM. 0.7% of 370,000 active. HEK293T NGFI-A luciferase reporter, luminescence. P24468;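 active means inhibition above a per-plate cutoff, mean inhibition of test wells between control levels plus 3 SD, cut at about 38% in these data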;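 further: cells cotransfected with COUP-TFII expression vector driving the NGFI-A reporter; 0% = median of COUP-TF2 test wells and 100% = reporter-only cells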
Target sequence (P24468 whole entry, looked up): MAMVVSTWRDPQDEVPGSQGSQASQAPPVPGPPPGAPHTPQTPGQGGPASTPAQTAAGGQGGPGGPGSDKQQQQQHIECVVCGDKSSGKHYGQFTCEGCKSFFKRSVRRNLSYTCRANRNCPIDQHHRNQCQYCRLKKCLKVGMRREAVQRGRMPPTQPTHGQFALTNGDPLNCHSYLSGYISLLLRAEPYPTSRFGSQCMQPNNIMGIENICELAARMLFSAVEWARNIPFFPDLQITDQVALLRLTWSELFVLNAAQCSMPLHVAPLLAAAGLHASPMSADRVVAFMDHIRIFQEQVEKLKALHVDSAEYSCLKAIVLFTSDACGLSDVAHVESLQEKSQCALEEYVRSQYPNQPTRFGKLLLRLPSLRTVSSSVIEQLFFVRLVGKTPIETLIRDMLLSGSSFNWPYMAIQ
H9c2 TAG inh = reduces triacylglycerol accumulation in H9c2 cells; 0.66% of 230,000 active; AID 651582; Nile Red lipid (TAG) fluorescence; cells loaded with 200 µM oleic acid; inhibition, % at 12.5 µM;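 active means pattern-corrected inhibition of lipid staining of at least 50% with the nuclear-stain viability signal not falling by more than 50%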;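 further: 0% = DMSO wells and 100% = triacsin C control wells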
Gli-Sufu block = antagonists of Gli-Sufu signaling | Sufu-KO-LIGHT fibroblasts, Gli luciferase reporter luminescence | inhibition, % at 5 µM | 0.74% of 340,000 active | AID 588413;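 active means inhibition above about 55%, limit read from the data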;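 further: 0% = DMSO-treated cells and 100% = wells with medium but no cells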
697 NFkB inh = inhibitors of the PMA/ionomycin-induced NF-kB reporter in 697 B cells; 697 B-cell NF-kB luciferase reporter, 16 h; inhibition, % at 4 µM; 0.33% of 330,000 active; AID 435022; in the data active means inhibition above about 35%
Jurkat NFkB conf = inhibitors of the PMA/ionomycin-induced NF-kB reporter in Jurkat cells, retest. inhibition, % at 4 µM. 27% of 2,700 active. shares compounds with Jurkat NFkB inh. Jurkat NF-kB luciferase, 16 h;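 active means inhibition reaching about 45% at 4 µM in either replicate, limit read from the data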;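 further: plate controls were PMA/ionomycin stimulated DMSO wells for no effect and unstimulated DMSO wells for full effect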
697 NFkB conf = lowers PMA/ionomycin-induced NF-kB signal in 697 B cells. 697 B-cell NF-kB luciferase, 16 h. 35% of 2,000 active. inhibition, % at 4 µM. AID 449746. shares compounds with 697 NFkB inh; in the data active means inhibition mostly above about 28%, no sharp cut-off; inactive means mostly below about 22%
Gli antag conf = confirmation of Gli-SUFU pathway antagonists. shares compounds with Gli-Sufu block. 40% of 2,500 active. Sufu-KO-LIGHT cells, Gli luciferase reporter, luminescence. inhibition, % at 5 µM;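 active means mean inhibition at 5 µM reaching about 45%, limit read from the data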;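 further: plate controls were DMSO-treated cells for no effect and wells lacking cells for full effect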
SufuKO cytotox = counter-screen for Gli-SUFU antagonists: cytotoxicity. shares compounds with Gli-Sufu block. Sufu-KO-LIGHT cells cytotoxicity, ATP luminescence. cytotoxicity, % at 5 µM. 32% of 2,500 active;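 active means mean cytotoxicity at 5 µM above about 25%, limit read from the data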;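 further: cells exposed to compound overnight for roughly 16 to 18 hours; plate controls were DMSO wells with cells for no effect and medium without cells for full effect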
Wnt3a counter = counter-screen for Gli-SUFU antagonists: Wnt3a reporter inhibition. 20% of 2,500 active. shares compounds with Gli-Sufu block. Wnt-LIGHT cells, Wnt3a-driven luciferase reporter, luminescence. inhibition, % at 6.25 µM;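 active means mean inhibition above about 25%, limit read from the data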
* marks the source's active call; other numbers are inactive results; i = inactive; . = not tested or not shown.

SMILES	Cardio protect	Jurkat NFkB inh	COUP-TFII inh	H9c2 TAG inh	Gli-Sufu block	697 NFkB inh	Jurkat NFkB conf	others
O=C(NCCN1CCC2(CC1)C(=O)NCN2c1ccccc1)c1ccc2ccccc2c1	.	.	6.4	.	.	.	.
CN1/C(=C\C=C\C2=[N+](C)c3ccc4ccccc4c3C2(C)C)C(C)(C)c2ccccc21	.	99.0*	.	.	.	24.4	84.0*
C=C1C(=O)O[C@@H]2C[C@@H](C)[C@@H]3C4OC4C(=O)[C@@]3(C)[C@@H](O)[C@H]12 (some centres not stated)	-13.8	57.9*	68.2*	110.5*	18.5	i	23.4	697 NFkB conf=-447.6
CN1C[C@H](O)[C@H]2C[C@@H]1c1ccccc1O2	.	.	-14.0	.	.	.	.
C=C(C=O)CC1CC(O)[C@]2(C)OC3C[C@@H]4OC5C[C@]6(C)O[C@]7(C)CCC8OC9C[C@]%10(C)OC(/C(C)=C\CO)C(O)CC%10OC9CC(C)C8OC7CC6O[C@]5(C)C/C=C\C4OC3CC2O1 (some centres not stated)	-2.6	-3.0	.	-5.3	-5.2	4.3	.
C[C@H]1CCC[C@H](O)CCCCCc2cc(O)cc(O)c2C(=O)O1	-13.8	7.0	22.2	-1.7	2.7	8.6	.
O=C(NC(CCC(O)CO)P(=O)(Oc1ccccc1)Oc1ccccc1)OCc1ccccc1 (configuration not stated)	.	.	-38.5	.	.	.	.
CC(=O)OC(C)(C)/C=C/C(=O)[C@](C)(O)C1[C@H](O)C[C@@]2(C)C3CC=C4C(C[C@H](O)C(=O)C4(C)C)[C@]3(C)C(=O)C[C@]12C (some centres not stated)	5.4	92.4*	.	.	84.7*	55.7*	61.8*	697 NFkB conf=71.0*
C=C(C=O)C[C@@H]1C[C@H](O)C2OC3C[C@]4(C)OC5/C=C\CC6OC7C(CC=CCC6OC5CCCC4OC3CC2O1)OC1CC2OC3CC(=O)OC3C[C@@H](C)C[C@@]2(C)OC1C[C@@H]7C (some centres not stated)	.	101.0*	.	.	60.8*	-143.2	98.7*
C=C1C(=O)O[C@H]2C[C@@H](C)[C@@H]3C=CC(=O)[C@@]3(C)C[C@H]12	.	87.7*	32.3	.	61.1*	-341.3	62.7*	697 NFkB conf=-235.4
Cc1ccc(C[n+]2c(-c3ccc(C)cc3)cc(-c3ccc(C)cc3)cc2-c2ccc(C)cc2)cc1	-22.1	98.8*	.	12.1	90.2*	1.0	67.2*
O=C(NCCN1CCC2(CC1)C(=O)NCN2c1ccccc1)c1ccc(Cl)cc1	.	.	7.2	.	.	.	.
C[C@H]1CCC/C=C/C2C[C@H](O)CC2[C@H](O)/C=C/C(=O)O1 (some centres not stated)	9.6	98.1*	.	131.7	86.6*	71.1*	-25.3	697 NFkB conf=80.7*
CC(=O)O[C@@]12CO[C@@H]1C[C@H](O)[C@@]1(C)C(=O)[C@H](O)C3=C(C)[C@@H](OC(=O)[C@H](O)[C@@H](NC(=O)c4ccccc4)c4ccccc4)C[C@@](O)([C@@H](OC(=O)c4ccccc4)C12)C3(C)C (some centres not stated)	0.6	68.4*	0.2	.	-1.4	-29.7	63.7*
CCn1nc(-c2ccccc2)nc2c(=O)n(C)c(=O)nc1-2	8.5	16.2	.	-6.8	-12.2	-101.1	.
COc1cc2c(c(OC)c1OC)-c1ccc(O)c(=O)cc1C(NC(C)=O)CC2 (configuration not stated)	3.4	55.2*	-82.2	.	61.4*	-211.6	1.1	Gli antag conf=65.9*;SufuKO cytotox=60.9*;Wnt3a counter=29.2*
CCCCN1CCN(C(=O)COc2cc(=O)n(C)c3ccccc23)CC1	.	.	-8.2	.	.	.	.
COc1ccc(-[n+]2c(-c3ccccc3)cc(-c3ccc(C)cc3)cc2-c2ccccc2)cc1	-17.4	66.1*	76.9*	.	91.3*	-25.9	40.7
Cc1nc2c(=O)n(C)c(=O)nc-2n(C)n1	-31.6	55.8*	64.4*	112.7	76.4*	-30.5	99.7*
CC(=O)O[C@H]1[C@H]2O[C@]23[C@@H]2CC[C@]4(O)C[C@@H](O)CC[C@]4(C)C2CC[C@]3(C)[C@H]1c1ccc(=O)oc1 (some centres not stated)	-1.4	95.9*	.	1.5	-2.1	71.0*	90.6*	697 NFkB conf=84.9*
Cc1ccccc1C(=O)NCCN1CCC2(CC1)C(=O)NCN2c1ccccc1	.	.	3.2	.	.	.	.
Nc1c2c(nc3sc4c(c13)CCCC4)CCCCC2	-28.0	-174.4	-27.7	4.7	6.1	-224.1	-93.9
COC(=O)C1CN(C#N)N(c2ccc(Cl)cc2)C12c1ccccc1-c1ccccc12 (configuration not stated)	-17.6	87.4*	.	134.1	47.4	-62.4	59.5*
c1ccc(-c2nc3ccccc3nc2-c2ccc(CN3CCC(n4nnc5ccccc54)CC3)cc2)cc1	.	.	26.0	.	.	.	.
CN1/C(=C\C=C2C(=O)NC(=O)NC2=O)C(C)(C)c2ccccc21	16.6	-1.6	-3.7	-5.6	2.7	-11.0	.
C=C1C(=O)OC2C1CCC(C)C1(O)C=CC(=O)C21C (configuration not stated)	1.1	.	-4.9	.	-23.2	.	.
CC(=O)O[C@H]1C(=O)[C@@]2(C)C([C@H](OC(=O)c3ccccc3)[C@]3(O)C[C@H](OC(=O)[C@H](O)[C@@H](NC(=O)Cc4ccccc4)c4ccccc4)C(C)=C1C3(C)C)[C@]1(OC(C)=O)CO[C@@H]1C[C@@H]2O (some centres not stated)	-4.5	61.7*	7.5	.	-7.0	-1.9	62.5*
CC(=O)O[C@H]1C(=O)[C@@]2(C)C([C@H](OC(=O)c3ccccc3)[C@]3(O)C[C@H](O)C(C)=C1C3(C)C)[C@]1(OC(C)=O)CO[C@@H]1C[C@H]2O (some centres not stated)	-3.4	22.7	-2.7	.	1.3	11.2	.
